Bioassay records: PubChem BioAssay, National Center for Advancing Translational Sciences (NCATS)
TGFb inhibitor: inhibitors of TGF-b signaling. actives 1.2% (n = 410,000). AID 588855. HepG2 CAGA-GFP TGF-b/SMAD3 reporter, GFP fluorescence, 18 h; TGF-beta stimulated, 500 pg/mL final. Potency, µM (series often up to 46.1 µM), usual class: inhibitors; also: nearly all actives have a fitted effect of over 65% in size
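Inhibition was scored as loss of TGF-beta-induced (500 pg/mL final, 18 hours, 37 degrees C) GFP in HEPG2 cells carrying a CAGA-GFP reporter, in DMEM with 1% FBS. Well GFP was summed per cell; Activity was normalised to unstimulated and stimulated DMSO wells, then concentration-response fitting.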
TDP1 cell noCPT: qHTS for Inhibitors of human tyrosyl-DNA phosphodiesterase 1 (TDP1): qHTS in cells in absence of CPT; actives 15% (n = 420,000); Potency, µM (doses to about 46.2 µM), hits mostly inhibitors; DT40 Tdp1-/- hTDP1 cells, no CPT, ATP luminescence, 48 h; also: nearly all actives have a fitted effect of over 55% in size
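Growth of hTDP1-complemented DT40 Tdp1-knockout cells is measured by ATP luminescence after at least 48 hr compound exposure at 37 °C, with DMSO substituting for the 20 nM CPT used in the parallel screen.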
TDP1 cell CPT: growth inhibition of DT40 Tdp1-/-;hTDP1 cells with camptothecin (screen for TDP1 inhibitors). actives 12% (n = 420,000). Potency, µM (titrated, usually from 46.2 µM), usual class: inhibitors. chicken DT40 Tdp1-/-;hTDP1 cells + 20 nM CPT, ATP luminescence, 48 h; also: nearly all actives have a fitted effect of over 55% in size
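Chicken DT40 Tdp1-/- cells complemented with human TDP1, 400 cells/well, exposed to compounds plus 20 nM camptothecin for at least 48 h at 37 C; viability read as ATP content by CellTiter-Glo luminescence.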
TDP1 block: TDP1 (human) enzyme inhibition. recombinant TDP1, AlphaScreen DNA substrate cleavage. Potency, µM (doses to about 130 µM), most hits filed as inhibitors. AID 485290. actives 0.28% (n = 350,000); also: nearly all actives have a fitted effect of over 40% in size
Target sequence (Q9NUW8 whole entry, looked up): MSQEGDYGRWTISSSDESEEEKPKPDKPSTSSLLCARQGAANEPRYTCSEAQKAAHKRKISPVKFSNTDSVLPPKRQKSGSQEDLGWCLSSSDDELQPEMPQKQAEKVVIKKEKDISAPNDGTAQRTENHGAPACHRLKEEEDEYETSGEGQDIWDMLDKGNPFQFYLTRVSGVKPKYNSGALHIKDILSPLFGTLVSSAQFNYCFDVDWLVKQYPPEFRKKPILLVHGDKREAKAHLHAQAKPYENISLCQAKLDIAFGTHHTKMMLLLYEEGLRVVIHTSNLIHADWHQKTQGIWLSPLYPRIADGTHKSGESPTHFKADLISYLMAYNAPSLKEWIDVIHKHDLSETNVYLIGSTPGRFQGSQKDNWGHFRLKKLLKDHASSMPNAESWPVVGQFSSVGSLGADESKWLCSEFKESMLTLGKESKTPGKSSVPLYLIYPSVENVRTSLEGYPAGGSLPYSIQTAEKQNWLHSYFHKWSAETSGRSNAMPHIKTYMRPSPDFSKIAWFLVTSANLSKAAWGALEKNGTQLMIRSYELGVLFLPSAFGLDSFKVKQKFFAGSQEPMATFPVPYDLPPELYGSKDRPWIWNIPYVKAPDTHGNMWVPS
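Compounds were preincubated with Tdp1 (1 nM final) for 15 min at room temperature before substrate (15 nM final) started a 5 min reaction; beads (10 ug/ml final) were then added for 10 min before AlphaScreen detection.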
IL-1B inflam inh: inhibitors of inflammasome signaling (IL-1 beta secretion); THP-1 LPS/ATP IL-1B secretion, AlphaLISA, 16 h; hits give low values; activity change, % at 57.5 µM; actives 4.7% (n = 360,000); AID 743279; in the data active = activity change below about -50%; inconclusive = mostly about -30% to -49%
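Secreted IL-1B measured by AlphaLISA bead assay after 16 h compound exposure of THP-1 cells; compounds (final up to 57.5 uM) added 1 h before LPS (250 ng/mL) and ATP (1.25 mM) stimulation; lower signal means less secretion.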
HepG2 tox: HepG2 cytotoxicity, counter-screen for TGF-b inhibitors; HepG2 CAGA-GFP viability, ATP luminescence, 18 h; Potency, µM (titrated, usually from 46.1 µM), actives largely listed as cytotoxic; actives 0.76% (n = 410,000); AID 588856
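CellTiter-Glo luminescence gave cytotoxicity after 18 hours at 37 degrees C. The cells were HepG2 CAGA-GFP in 1% FBS DMEM, stimulated with 500 pg/mL TGF-beta after compound addition. %Activity was normalised to no-cell wells (complete cell-killing) and DMSO (no toxicity), and curves were fitted and classified.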
Large screens that a line does not name were inactive; ! = a repeat was not active. A selection: hits, their analogues and other compounds. The true share with any hit is near 18%. Unless noted, calls follow the shape of the dose curve; as a rule, active = well fitted curve in the direction sought with a large enough effect; inconclusive = small, poorly fitted or top-dose-only effect, or another doubt; inactive = no such curve, though single readings can be large; an effect the other way counts as inactive or inconclusive.

O=C1C(=C2SCCCS2)CC/C1=C\c1ccc(F)cc1	TDP1 cell noCPT inconclusive, TDP1 cell CPT inconclusive
CCN(C(=O)COc1ccc(C(C)=O)cc1)c1cccc2ccccc12	TDP1 cell noCPT inconclusive, TDP1 cell CPT 15µM, IL-1B inflam inh inconclusive
CC(=O)OCCNc1cc(SC(C)C)c2nonc2c1[N+](=O)[O-]	TDP1 cell noCPT inconclusive
COc1ccc(NC(=O)c2cc(-c3ccccc3OC)on2)cc1	TDP1 cell noCPT 2.8µM, TDP1 cell CPT 2.8µM
COc1ccc(C2=NOC(Cn3nc(C(=O)NCc4cccs4)cc3-c3ccccc3)C2)cc1 (centres undefined)	TDP1 cell noCPT inconclusive, TDP1 cell CPT inconclusive
CN(C(=O)c1cc(S(=O)(=O)N2CCOCC2)cs1)c1ccccc1	none
O=C(NCc1cccc(F)c1)c1cccc2c1C(=O)c1ccc(N3CCC(Cc4ccccc4)CC3)cc1S2(=O)=O	TDP1 cell noCPT inconclusive
Cc1cc(C)nc(NNC2=CC(=[N+]3CCCCC3)CC(C)(C)C2)n1	TDP1 cell noCPT 15µM
O=C(CSc1nc2ccc(Cl)cc2[nH]1)NC1CCCc2ccccc21 (centres undefined)	TGFb inhibitor inconclusive, TDP1 cell noCPT 21µM, TDP1 cell CPT inconclusive, IL-1B inflam inh inconclusive
O=C(NCCc1ccccc1)c1ccc(=O)oc1	none
CCOC(=O)C1CCCN(S(=O)(=O)c2ccc3c(c2)oc(=O)n3C)C1 (centres undefined)	TDP1 cell noCPT inconclusive (no result: IL-1B inflam inh)
O=C(NN=C1CCCC1)c1cc(O)cc(O)c1	TDP1 block 17.8µM
COc1ccc(CCNC(=O)COC(=O)COc2c(C)cc(C)cc2C)cc1OC	none
Cc1ccc(C)c(NC(=O)CCC(=O)OC(C(=O)c2ccccc2)c2ccccc2)c1 (centres undefined)	none
COc1ccc(C(C(=O)Nc2ccc(F)cc2)N2CCN(CC(=O)N3CCCC3)CC2)cc1 (centres undefined)	none (no result: TGFb inhibitor, TDP1 block, HepG2 tox)
O=C(COCc1cc(-c2ccc(F)cc2)on1)Nc1cccc(C(F)(F)F)c1	TDP1 cell noCPT inconclusive, TDP1 cell CPT inconclusive (no result: IL-1B inflam inh)
O=C(NCCc1csc(-c2ccccc2)n1)c1cccs1	TDP1 cell noCPT 9.2µM, TDP1 cell CPT 23µM, IL-1B inflam inh inconclusive
COc1ccc(N(C)S(=O)(=O)c2cccc(C(=O)NC3=NCCS3)c2)cc1	TDP1 cell noCPT inconclusive
CC1CCC2C(=O)N(c3cccc(C(=O)Nc4ccccc4Cl)c3)C(=O)C2C1 (centres undefined)	none
Cc1cccc(NC(=O)c2c(NC(=O)c3cccs3)sc3c2CCC(C)C3)c1 (centres undefined)	TDP1 cell noCPT 10µM, TDP1 cell CPT 23µM (no result: IL-1B inflam inh)
CCn1c(-c2ccccc2F)nc2cc(NC(C)=O)cc(C(=O)NCc3ncc(C)[nH]3)c21	none (no result: TGFb inhibitor, TDP1 block, IL-1B inflam inh, HepG2 tox)
COC(=O)c1ccc(C(=O)OC)c(NC(=O)CN2CCN(c3ccccc3OC)CC2)c1	TDP1 cell noCPT 26µM, TDP1 cell CPT inconclusive
CC1=CC(=O)c2ccccc2C1=O	TGFb inhibitor inconclusive, TDP1 cell noCPT 4.6µM, TDP1 cell CPT 8.2µM, HepG2 tox 16µM!
CC(C)CCSc1cc(NCCO)c([N+](=O)[O-])c2nonc12	TGFb inhibitor inconclusive, TDP1 cell noCPT inconclusive, TDP1 cell CPT inconclusive
CC12C=C(/C=C/c3ccc(F)cc3)C(C)(C1)C(c1ccc(F)cc1)CC2=O (centres undefined)	none (no result: TGFb inhibitor, TDP1 cell noCPT, TDP1 cell CPT, IL-1B inflam inh, HepG2 tox)
O=S(=O)(c1ccc(Br)cc1)N1CCn2cccc2C1c1ccc(Br)cc1 (centres undefined)	TGFb inhibitor inconclusive, TDP1 cell noCPT 16µM, TDP1 cell CPT inconclusive (no result: IL-1B inflam inh)
O=C(O)CN1CCN(c2ncc(C(F)(F)F)cc2Cl)CC1	none
O=C(CSc1ccncc1)Nc1ccc(S(=O)(=O)Nc2nccs2)cc1	none (no result: TDP1 block)
COc1ccc(NC(=O)C2CCCN2S(=O)(=O)c2cccs2)c([N+](=O)[O-])c1 (centres undefined)	TDP1 cell noCPT 10µM, TDP1 cell CPT 21µM
CCc1nnc(SC(CC)C(=O)Nc2ccc(OC)c(Cl)c2)c2cc3occc3n12 (centres undefined)	TGFb inhibitor inconclusive, TDP1 cell noCPT inconclusive, TDP1 cell CPT inconclusive (no result: IL-1B inflam inh)
